“And” between values parts separate entries of the source, which are not always exact repeats. Equal entries are not always repeated. Records with an inconclusive call do not appear. Where a call stands in place of a potency, no number is given. The source made the active and inactive calls. Unless noted, calls follow the shape of the dose curve; as a rule, active = well fitted curve in the direction sought with a large enough effect in the repeat runs; inconclusive = weak or mixed curves; inactive = no such curve, though single readings can be large; an effect the other way counts as inactive or inconclusive.
What was measured:
[1] = target: Calcium and integrin-binding protein 1 (Homo sapiens) (UniProt Q99828); test: Primary qHTS for Identification of Calcium Integrin Binding Protein 1 (CIB1) Competitor (AID 1508620; active = well fitted curve in the direction sought with a large enough effect; an effect the other way counts as inactive or inconclusive)
Sequence of Calcium and integrin-binding protein 1 (Homo sapiens) (Q99828 whole entry, looked up): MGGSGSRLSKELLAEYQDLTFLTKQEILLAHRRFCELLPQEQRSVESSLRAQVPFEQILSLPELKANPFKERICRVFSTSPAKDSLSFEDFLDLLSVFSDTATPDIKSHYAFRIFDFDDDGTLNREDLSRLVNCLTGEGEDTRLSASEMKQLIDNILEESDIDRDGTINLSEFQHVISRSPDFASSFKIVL
In short: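 CIB1-GST (1 uM final) and compound incubated 15 min at room temperature before adding FITC-alphaIIb peptide tracer (100 nM final). Competition for binding read by fluorescence polarization (ex 480, em 540) after another 15 min at room temperature.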

[2] = target: Cytochrome P450 2D6 (Homo sapiens) (UniProt P10635); test: Cytochrome P450 family 2 subfamily D member 6 (CYP2D6) small molecule antagonists: luciferase biochemical (cell-free) qHTS assay (AID 1645840); also: nearly all actives have a fitted effect of over 55% in size
Sequence of Cytochrome P450 2D6 (Homo sapiens) (P10635 whole entry, looked up): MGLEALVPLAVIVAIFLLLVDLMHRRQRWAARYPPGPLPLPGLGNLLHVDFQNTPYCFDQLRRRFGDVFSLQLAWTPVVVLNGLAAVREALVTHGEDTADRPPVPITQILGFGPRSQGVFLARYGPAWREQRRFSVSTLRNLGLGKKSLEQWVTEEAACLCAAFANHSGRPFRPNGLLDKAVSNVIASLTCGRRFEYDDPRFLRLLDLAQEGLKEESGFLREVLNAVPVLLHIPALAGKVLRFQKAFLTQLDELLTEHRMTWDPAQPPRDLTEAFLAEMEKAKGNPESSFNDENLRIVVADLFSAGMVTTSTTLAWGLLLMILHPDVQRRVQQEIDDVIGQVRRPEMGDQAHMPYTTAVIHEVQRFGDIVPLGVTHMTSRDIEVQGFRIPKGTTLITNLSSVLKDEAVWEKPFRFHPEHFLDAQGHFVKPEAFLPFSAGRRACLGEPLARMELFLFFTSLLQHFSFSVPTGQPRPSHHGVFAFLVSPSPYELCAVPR
In short: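 P450-Glo luminescent screen: recombinant CYP2D6 enzyme–proluciferin substrate mix preincubated with compound 10 min at room temperature, then NADPH regeneration added for 1 h at room temperature. Detection reagent added for 20 min; luciferin light read as relative luminescence units.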
Potency is read from the fitted curve at half-maximal effect.

NS(=O)(=O)Nc1ncnc(OCCOc2ncc(Br)cn2)c1-c1ccc(Br)cc1
Potency [1]: inactive | Potency [2]: inactive

COc1cc2c(cc1OC(C)C)[C@H](c1ccc(Cl)cc1)N(c1ccc(N(C)CC3CCC(N4CCN(C)C(=O)C4)CC3)cc1)C(=O)C2 (stereo not given in full)
Potency [1]: inactive | Potency [2]: 21.3 µM (active)

O=[N+]([O-])c1cn2c(n1)OC[C@@H](OCc1ccc(-c3ccc(OC(F)(F)F)cc3)nc1)C2
Potency [1]: inactive | Potency [2]: inactive

CN1CCC(NC(=O)c2cc(-c3c(O)cc(O)cc3Oc3ccc([N+](=O)[O-])cc3)on2)CC1
Potency [1]: inactive | Potency [2]: inactive

Cc1ccnn1-c1ccc(C(=O)N2CCN(S(=O)(=O)c3ccc(Cl)c(C(F)(F)F)c3)CC2)cc1
Potency [1]: inactive | Potency [2]: inactive

C=CC(=O)Nc1cc(-n2c(=O)ccc3cnc4ccc(-c5ccc(NS(C)(=O)=O)cc5)cc4c32)ccc1C
Potency [1]: inactive | Potency [2]: inactive

COc1cc2c(cc1OCCCN1CCCC1)N=C(N)C21CCC1
Potency [1]: inactive | Potency [2]: 23.9 µM (active)

CC(=O)N1CCN(CCOc2ccc(C3CCN(C4=Nn5c(nnc5C(F)(F)F)CC4)CC3)cc2)CC1
Potency [1]: inactive | Potency [2]: inactive

C[C@H](Nc1ncnc2nc[nH]c12)c1cc2cccc(Cl)c2c(=O)n1-c1ccccc1
Potency [1]: inactive | Potency [2]: inactive

Cc1[nH]c2ccccc2c1CCNC(=O)c1cccs1
Potency [1]: inactive | Potency [2]: 23.9 µM (active)

COc1ccc2nc3n[nH]c(C)c3c(NCCOCCO)c2c1
Potency [1]: 50.1 µM (active) | Potency [2]: 9.52 µM (active)

CN1CCN(C(=O)CN[C@@H]2C[C@H]2c2ccc(OCc3ccccc3)cc2)CC1
Potency [1]: inactive | Potency [2]: 10.7 µM (active)

C[C@@H](NC(=O)c1ccc(C#Cc2cccc(F)c2)cn1)C(C)(C)O
Potency [1]: inactive | Potency [2]: inactive

Cc1ccccc1CN1CCn2c1nc1c(c2=O)CN(Cc2ccccc2)CC1
Potency [1]: inactive | Potency [2]: 13.5 µM (active)

COc1ccccc1S(=O)(=O)Nc1ccc2c(c1)CN(C)C(=O)N2
Potency [1]: inactive | Potency [2]: inactive

CN(C)CCn1cc(-c2ccc(F)cc2)c(-n2cccc2)n1
Potency [1]: inactive | Potency [2]: 15.1 µM (active)

Cc1cc(CS(=O)(=O)c2ccccc2)cc(OCc2ccc(CN3CCCC3CO)cc2)c1 (stereo not given)
Potency [1]: inactive | Potency [2]: 0.952 µM (active)

O=C(NCc1ccc(OC(F)(F)F)cc1)C1c2c(F)cccc2C(=O)N1CCc1ccccn1 (stereo not given)
Potency [1]: inactive | Potency [2]: 10.7 µM (active)

C=C1CCN([C@H](C)[C@](O)(Cn2cncn2)c2ccc(F)cc2F)CC1
Potency [1]: inactive | Potency [2]: 23.9 µM (active)

O=C(N[C@H]1CCN(C(=O)c2cc(C(F)(F)F)cc(C(F)(F)F)c2)[C@H](Cc2ccc(Cl)cc2)C1)c1ccnc2ccccc12
Potency [1]: inactive | Potency [2]: inactive

COc1ccc(CN2CCN(C(=O)CCNC(=O)c3ccc(C(C)(C)C)cc3)CC2)cc1
Potency [1]: inactive | Potency [2]: 15.1 µM (active)

Cn1ncc(Cl)c1-c1cc(C(=O)NC(CN)Cc2ccc(F)c(F)c2)oc1Cl (stereo not given)
Potency [1]: inactive | Potency [2]: 12 µM (active) and 13.5 µM (active)

O=C(Nc1ccc(Cl)cc1)Nc1cccc(-c2cccc(N3CCCC3)n2)c1
Potency [1]: inactive | Potency [2]: 6.74 µM (active)

O=c1nc(-c2ccccn2)sc2ccccc12
Potency [1]: 28.2 µM (active) | Potency [2]: inactive

Fc1ccc2c(CCNCc3cccc(OCC(F)(F)C(F)F)c3)c[nH]c2c1
Potency [1]: inactive | Potency [2]: 0.0477 µM (active)

O=C(O)c1ccc(S(=O)(=O)N(Cc2ccc(OC(F)(F)F)cc2)c2ncc(C(F)(F)F)cc2Cl)cc1
Potency [1]: inactive | Potency [2]: inactive

CC#C[C@@H](CC(=O)O)c1ccc(OCc2ccc(CN3CCC4(C=Cc5ccccc54)CC3)s2)cc1
Potency [1]: inactive | Potency [2]: 15.1 µM (active)

Cc1onc(-c2ccccc2)c1C(=O)N1CCN(c2ccc([N+](=O)[O-])cc2Cl)CC1
Potency [1]: inactive | Potency [2]: 5.35 µM (active)

Clc1cccc(COc2cncc(N3CCNCC3)n2)c1
Potency [1]: inactive | Potency [2]: 8.49 µM (active)

Cc1c(Cl)cccc1S(=O)(=O)Nc1nc(NCCc2ccccc2)nc2c1CN(Cc1ccccc1)CC2
Potency [1]: inactive | Potency [2]: 4.77 µM (active)

COc1ccccc1N1CCN(CC(C(=O)NC(C)(C)C)c2ccccc2)CC1 (stereo not given)
Potency [1]: inactive | Potency [2]: 1.69 µM (active)

COc1cc(F)c(C(C)C)cc1-c1ccc(C(F)(F)F)cc1CN1C(=O)OC(c2cc(C(F)(F)F)cc(C(F)(F)F)c2)C1C (stereo not given)
Potency [1]: inactive | Potency [2]: inactive

Fc1ccc(N2CCN(CCC3OCCc4ccccc43)CC2)cc1 (stereo not given)
Potency [1]: inactive | Potency [2]: 1.9 µM (active)

C[C@@H]1CCCN1CCc1cc2cc(-c3ccc(C#N)cc3)ccc2o1
Potency [1]: inactive | Potency [2]: 13.5 µM (active)

O=C(NC1(c2ccccc2)CC1)c1c(CN2CCC(N3CCCCC3)CC2)c(-c2cccc(C(F)(F)F)c2)nc2cc(Br)ccc12
Potency [1]: inactive | Potency [2]: 4.77 µM (active)

CCCn1ncc(CN2CCCC(C(=O)c3cccc(OC(C)C)c3)C2)c1C (stereo not given)
Potency [1]: inactive | Potency [2]: 0.338 µM (active)

COCC(=O)NC/C=C/c1ccc2ncnc(Nc3ccc(Oc4ccc(C)nc4)c(C)c3)c2c1
Potency [1]: inactive | Potency [2]: 10.7 µM (active)

CCCc1ccc(OCC(=O)N(Cc2nc(-c3cccnc3)no2)C(C)C)cc1
Potency [1]: inactive | Potency [2]: 19 µM (active)

COC(=O)c1ccc2c(c1)[nH]c1ncnc(NCCCN3CCCCC3)c12
Potency [1]: inactive | Potency [2]: inactive

O=C(Nc1ccc2[nH]c(=O)oc2c1)C(=O)N1CCC(Cc2ccc(F)cc2)CC1
Potency [1]: inactive | Potency [2]: 21.3 µM (active)

CCC(C)c1ccc(NC(=O)Cn2cnc3c2c(=O)n(C)c(=O)n3C)cc1 (stereo not given)
Potency [1]: inactive | Potency [2]: inactive

CNC(=O)[C@@H](c1ccccc1)N1CCc2cc(OC)c(OC)cc2[C@@H]1CCc1ccc(C(F)(F)F)cc1
Potency [1]: inactive | Potency [2]: 4.77 µM (active)

CC(C)(Cc1nc(-c2ccc(O)cn2)no1)C(=O)NC1=C(C(=O)O)CCCC1
Potency [1]: inactive | Potency [2]: inactive

CCCCC1CCN(CCCN2C(=O)CCc3ccccc32)CC1
Potency [1]: inactive | Potency [2]: 0.756 µM (active)

CC(C)Nc1nc(Nc2ccccc2)nc(-c2ccccc2)n1
Potency [1]: inactive | Potency [2]: inactive

O=C(c1cc(Cc2n[nH]c(=O)c3ccccc23)ccc1F)N1CCCNCC1
Potency [1]: inactive | Potency [2]: inactive

COc1ccc2c(c1)C(C(=O)N(Cc1ccc(N(C)C)cc1)c1ccc(C(C)C)cc1)CCC2 (stereo not given)
Potency [1]: inactive | Potency [2]: inactive

Cc1ccc(N2CCN(CCC3NC(=O)c4ccccc43)CC2)cc1C (stereo not given)
Potency [1]: inactive | Potency [2]: inactive

N#Cc1ccc(COC[C@H]2O[C@@H](n3c(NCc4ccc(Cl)c(Cl)c4)nc4c(N)ncnc43)[C@H](O)[C@@H]2O)cc1
Potency [1]: inactive | Potency [2]: 10.7 µM (active)

O=S(=O)(c1ccc(Cl)cc1)N1CCN(c2ccnc3cc(Cl)ccc23)CC1
Potency [1]: inactive | Potency [2]: 8.49 µM (active)

CCC(CC)Nc1nc(C)c(-c2ccc(OC(F)(F)F)cc2OC)nc1OC
Potency [1]: inactive | Potency [2]: inactive

COc1ccc2c(NC(=O)Nc3cccc(C(F)(F)F)n3)ccnc2c1
Potency [1]: inactive | Potency [2]: inactive

CCOC(=O)C1=Cc2ccc(C(F)(F)C(F)(F)F)cc2N=C(N)C1
Potency [1]: inactive | Potency [2]: 3.01 µM (active)

Cn1cc(-c2cnn3c(N)c(Br)c([C@@H]4CCCNC4)nc23)cn1
Potency [1]: inactive | Potency [2]: 10.7 µM (active)

Cc1nc(N2CCN(C(=O)c3ccco3)CC2)c2c3c(sc2n1)CCCC3
Potency [1]: inactive | Potency [2]: 10.7 µM (active)

CC(C)C[C@@H](C(=O)N[C@@H](Cc1ccc(OCc2ccccc2)cc1)C(=O)NC(C)(C)C)N(C)Cc1ccc(C(C)(C)C)cc1
Potency [1]: inactive | Potency [2]: inactive

O=C(Nc1ccccc1)N1CCC(Cc2cnc3ccccc3c2)CC1
Potency [1]: inactive | Potency [2]: 26.8 µM (active)

COc1ccc(Cl)c(Nc2ncnc3cc(OCC4CCN(C)CC4)c(OC)cc23)c1
Potency [1]: inactive | Potency [2]: inactive

O=C(Nc1ccc(N(Cc2ccsc2)C(=O)Cn2nnc3ccccc32)cc1)C1CC1
Potency [1]: inactive | Potency [2]: 4.77 µM (active)

Cc1cn2c(n1)Cc1ccc(Cl)cc1C(c1ccc(N)cc1)=N2
Potency [1]: inactive | Potency [2]: 16.9 µM (active)

CCOC(=O)N1CCC(N2CCC[C@@H](NC(=O)c3ccccc3C)C2)CC1
Potency [1]: inactive | Potency [2]: 16.9 µM (active)

CC(NC(=O)Cc1cc(F)cc(F)c1)C(=O)NC1C(=O)N(C)c2ccccc2-c2ccccc21 (stereo not given)
Potency [1]: inactive | Potency [2]: inactive

Cc1c(NC(=O)OCC2COCCN2)cn2ncnc(Nc3ccc4c(cnn4Cc4cccc(F)c4)c3)c12 (stereo not given)
Potency [1]: inactive | Potency [2]: 21.3 µM (active)

Fc1ccc(-n2cc(CCCCN3CCC4(CC3)OCc3ccccc34)c3ccccc32)cc1
Potency [1]: inactive | Potency [2]: 0.601 µM (active)

CCCc1cc2c(N3CCN(C4=NCC(C)(C)S4)CC3)ncnc2s1
Potency [1]: inactive | Potency [2]: 0.952 µM (active)

Cc1cc(NC(=O)NCCN2CCC(O)(Cc3ccccc3)CC2)c2ccccc2n1
Potency [1]: inactive | Potency [2]: 8.49 µM (active)

Nc1nc2c(cnn2CCCc2ccc(O)cc2)c2nc(-c3ccco3)nn12
Potency [1]: inactive | Potency [2]: inactive

O=S(=O)(Cc1ccccc1)Nc1ccc(-c2ccc3c(cnn3-c3ccc(F)cc3)c2)c(C(F)(F)F)c1
Potency [1]: inactive | Potency [2]: inactive

COC(=O)N1CCC(n2ncc3c(N4CCOCC4)nc(-c4ccc(NC(=O)NC5CC5)cc4)nc32)CC1
Potency [1]: inactive | Potency [2]: 16.9 µM (active)

CC(C)S(=O)(=O)NC[C@H](C)c1ccc(-c2ccc(CCNS(C)(=O)=O)cc2)cc1
Potency [1]: inactive | Potency [2]: inactive

O=C(C(Cc1cccc(C(F)(F)F)c1)NS(=O)(=O)c1cc(F)c2c(c1)CCNC2)N1CCCC1 (stereo not given)
Potency [1]: inactive | Potency [2]: 13.5 µM (active)

CCC(=O)N1CCOc2c(cc(-c3ccc(OC)c(OC)c3)cc2OC[C@H]2CCCN(C)C2)C1
Potency [1]: inactive | Potency [2]: 13.5 µM (active)

O=c1[nH]c2ccccc2n1CCN1CCN(c2cccc(C(F)(F)F)c2)CC1
Potency [1]: inactive | Potency [2]: 7.56 µM (active)

O=C(Nc1ccccc1Br)NC1CCN(c2ccc(C(F)(F)F)cn2)C1 (stereo not given)
Potency [1]: inactive | Potency [2]: 10.7 µM (active)

CCNc1nc(Nc2cc(F)c(C(=O)N3CCOCC3)cc2OC)ncc1C(F)(F)F
Potency [1]: inactive | Potency [2]: inactive

— PubChem BioAssay (NCATS)
